The test system of one assay is PC26. As to the kind of experiment: qHTS profiling for inhibitors of Plasmodium falciparum proliferation (AID 504749).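 Also: 0% = DMSO vehicle and full inhibition = artemisinin control.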 Conditions: P. falciparum in erythrocytes, SYBR Green DNA, 72 h; series mostly up to 28.7 µM. The method, boiled down:
(§1)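 Readout was DNA-dye fluorescence from lysed cultures, ex 485/em 535 nm. Parasitized red cells had grown 72 h with compound; data scaled between 0.29 uM artemisinin and DMSO wells and corrected using vehicle-only plates.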
In general terms: qHTS replaces the single test concentration by a dilution series.

The next assay concerns PC49. The description is as above. To be noted: P. falciparum in erythrocytes, SYBR Green DNA, 72 h; series mostly up to 28.7 µM. The method, boiled down:
as §1

Another assay relates to SC27B. The assay is described as above. Conditions: P. falciparum in erythrocytes, SYBR Green DNA, 72 h; series mostly up to 28.7 µM. The method, boiled down: as §1
Another assay concerns TAB109. The description is as above. To be noted: P. falciparum in erythrocytes, SYBR Green DNA, 72 h; series mostly up to 28.7 µM. The method, boiled down: as §1
For another assay, the system named is TAB113. The description is as above. Conditions: P. falciparum in erythrocytes, SYBR Green DNA, 72 h; series mostly up to 28.7 µM. The method, boiled down:
as §1

The next assay concerns TAB165. The description is as above. To be noted: P. falciparum in erythrocytes, SYBR Green DNA, 72 h; series mostly up to 28.7 µM. The method, boiled down: as §1
The next assay relates to W2. The description is as above. Conditions: P. falciparum in erythrocytes, SYBR Green DNA, 72 h; series mostly up to 28.7 µM. The method, boiled down: as §1
The next assay deals with CRL-7250. The assay is described as follows: Cytotoxic Profiling of Annotated Libraries Using Quantitative High-Throughput Screening (AID 1296008). Also: potency is read from the fitted curve at half-maximal effect. As to max response: % is scaled to controls: 0 for no effect and ±100 for the full control effect. Conditions: Five cell lines viability, CellTiter-Glo ATP luminescence, 48-72 h; max response: stronger effect = lower value. The method, boiled down:
(§2)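 Cells exposed to compounds for 48 or 72 hr at 37 degrees Celsius. Viability read as ATP-coupled luminescence with CellTiter-Glo after 10 min at room temperature.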

For the next assay, the system named is HEK293. Described as above. To be noted: Five cell lines viability, CellTiter-Glo ATP luminescence, 48-72 h; max response: stronger effect = lower value. The method, boiled down: as §2
(Cellular ATP, detected with luciferase, serves as a proxy for viable cell number.)

The test system of a further assay is HaCat. The assay is described as above. Conditions: Five cell lines viability, CellTiter-Glo ATP luminescence, 48-72 h; max response: stronger effect = lower value. The method, boiled down:
as §2

Each structure is given as a SMILES string. Inconclusive results are not listed. Unmarked numbers belong to inactive results. The source made the active and inactive calls. Calls follow the shape of the dose curve; as a rule, active = well fitted inhibition curve with a large enough effect; inconclusive = small, poorly fitted or top-dose-only effect; inactive = flat fitted curve, though single readings scatter. Where a SMILES comes first, the peptide text is derived from it. [ ]: non-standard residue; d: D form. pGlu = O=C1CC[C@@H](C(=O)O)N1; Thz = O=C(O)[C@@H]1CSCN1
Also: nearly all actives have a fitted effect of over 60% in size.

For the molecule `CCCCCCCCCCCCCCCC(=O)OC(C)C`, the Potency entry with PC26, in the assay with PC49, in the assay on SC27B, in the assay with TAB109, in the assay on TAB113 and in the assay with TAB165 was “inactive” each time. In addition, the Potency entry in the assay with W2 was “inactive”. The max response in the assay with CRL-7250 was 3.48%; in the assay with HEK293, -10.5%; with HaCat, -20.5%.
Regarding `C[C@H](O)[C@H](O)[C@H]1CNc2nc(N)[nH]c(=O)c2N1`, the call in the assay with CRL-7250 and with HEK293 was inactive. Besides, the max response in the assay on HaCat was 1.87%.
For `Cc1ccc2c(n1)Oc1ccc(C(C)C(=O)OCC(=O)N(C)C)cc1C2` (stereo not given), the results for the max response in the assay with CRL-7250 and in the assay on HaCat were 4.34% and 0.244%, respectively. The outcome with HEK293 was inactive.
Turning to `c1ccc2sc(SSc3nc4ccccc4s3)nc2c1`, the Potency result in the assay with PC26, with PC49, in the assay on SC27B, in the assay with TAB109, in the assay with TAB113 and with TAB165 was “inactive” throughout. Besides, the Potency entry in the assay with W2 is “inactive”. In addition, the max response was 1.15% in the assay on CRL-7250, 3.28% in the assay with HEK293 and -2.36% with HaCat.
On to `O=C(O)[C@H](CC(=O)N1C[C@H]2CCCC[C@H]2C1)Cc1ccccc1`, for which the Potency result in the assay with PC26, with PC49, in the assay on SC27B, in the assay on TAB109, with TAB113 and in the assay on TAB165 was “inactive” in each case. The Potency entry in the assay with W2 was “inactive”. Also, the max response was -6.27% with CRL-7250, -22.3% in the assay with HEK293 and -9.54% with HaCat.
For the molecule `Nc1ccc(O)c(C(=O)O)c1`, the Potency entry in the assay with PC26, with PC49, in the assay on SC27B, with TAB109, in the assay with TAB113 and with TAB165 was “inactive” throughout. Further, the Potency result with W2 is “inactive”. Further, the outcome in the assay with CRL-7250 and in the assay on HaCat was inactive. Moreover, in the assay on HEK293, the max response was -8.37%.
Consider `CC1(C)[C@@H](O)CC[C@]2(C)[C@H]3C(=O)C=C4[C@@H]5C[C@@](C)(C(=O)O)CC[C@]5(C)CC[C@@]4(C)[C@]3(C)CC[C@@H]12`, for which the Potency result with PC26, with PC49, with SC27B, in the assay with TAB109, with TAB113 and with TAB165 was “inactive” in each case. The Potency result in the assay with W2 is “inactive”. The max response in the assay with CRL-7250 was 1.85%; with HaCat, -15.3%. Further, the molecule was called inactive in the assay on HEK293.
Take `COC(=O)[C@H]1[C@H]2C[C@@H]3c4[nH]c5cc(OC)ccc5c4CCN3C[C@H]2C[C@@H](OC(=O)/C=C/c2cc(OC)c(OC)c(OC)c2)[C@@H]1OC`: the max response is -14.2% with CRL-7250 and -6.09% in the assay with HEK293. In addition, the molecule was called inactive in the assay with HaCat.
Take `COc1cccc2c1C(=O)c1c(O)c3c(c(O)c1C2=O)C[C@@](O)(C(=O)CO)C[C@@H]3O[C@H]1C[C@H](N)[C@H](O[C@@H]2CCCCO2)[C@H](C)O1`: the Potency in the assay with CRL-7250 was 2.37 µM (active); in the assay with HEK293, 0.0841 µM (active); with HaCat, 0.0531 µM (active).
`Nc1c(CC(=O)O)cccc1C(=O)c1ccc(Br)cc1`: the Potency entry with PC26, with PC49, in the assay with SC27B, with TAB109, with TAB113 and in the assay on TAB165 was “inactive” in each case. In addition, the Potency entry with W2 was “inactive”. Besides, the max response in the assay on CRL-7250 is 4.53%; in the assay on HEK293, 2.21%. In the assay on HaCat, the result was inactive.
On to `O=C1CC[C@@H](C(=O)N2CSC[C@H]2C(=O)O)N1` ([pGlu]-[Thz]-OH), for which the Potency entry with PC26, in the assay on PC49, in the assay on SC27B, in the assay with TAB109, in the assay with TAB113 and in the assay on TAB165 was “inactive” throughout. Also, the Potency entry in the assay with W2 was “inactive”. Further, the max response was -1.65% in the assay with CRL-7250, -11.6% in the assay with HEK293 and 2.27% in the assay on HaCat.
Turning to `CN1[C@@H]2CC[C@H]1CC(OC(=O)C(CO)c1ccccc1)C2` (stereo not given in full), the Potency entry in the assay with PC26, with PC49, with SC27B, with TAB109, in the assay with TAB113 and in the assay on TAB165 was “inactive” throughout. In the assay with W2, the Potency entry is “inactive”. For the same molecule, the max response with CRL-7250 was -9.68%; in the assay with HEK293, 2.75%; in the assay with HaCat, -9.85%.
For the molecule `Cc1ccc(C(=O)c2ccc(CC(=O)O)n2C)cc1`, the Potency result with PC26, with PC49, in the assay on SC27B, in the assay with TAB109, in the assay on TAB113 and in the assay on TAB165 was “inactive” each time. Further, the Potency result with W2 is “inactive”. The values for the max response in the assay on CRL-7250, with HEK293 and in the assay on HaCat were -1.54%, -2.23% and 2.78%, respectively.
Turning to `COc1ccc(-c2cc(=S)ss2)cc1`, the Potency result in the assay on PC26, in the assay on PC49, in the assay on TAB109 and in the assay on W2 was “inactive” in each case. Besides, in the assay with CRL-7250, the max response was -2.86%. Besides, the molecule was classed as inactive with HaCat.
As to `O=C(O)c1ccccc1Nc1cccc(C(F)(F)F)c1`, the Potency result in the assay on PC26, with PC49, with SC27B, in the assay on TAB109, in the assay on TAB113 and in the assay on TAB165 was “inactive” throughout. The Potency result in the assay on W2 was “inactive”. Also, the max response in the assay with CRL-7250 is 0.849%; with HEK293, 3.56%.
Turning to `Cc1c(C(=O)O)c(O)cc2c1C(=O)c1c(O)c([C@@H]3O[C@H](CO)[C@@H](O)[C@H](O)[C@H]3O)c(O)c(O)c1C2=O`, the max response in the assay on HEK293 was -35.5%.
For `O=C(O)Cc1cccc(-c2cc(CCCCCCc3ccc(O[C@H]4O[C@H](CO)[C@@H](O)[C@H](O)[C@@H]4O)c(-c4cccc(CC(=O)O)c4)c3)ccc2O[C@H]2O[C@H](CO)[C@@H](O)[C@H](O)[C@@H]2O)c1`, the max response in the assay on HEK293 is 1.99%; in the assay on HaCat, -11.5%.
For the molecule `Cc1nc2ccccc2n1Cc1ccc(Cl)cc1`, the Potency result in the assay with PC26, in the assay with PC49, with SC27B, in the assay on TAB109, in the assay on TAB113 and with TAB165 was “inactive” in each case. For the same molecule, the results for the Potency in the assay with CRL-7250 and in the assay on HEK293 were 2.11 µM (active) and 1.68 µM (active), respectively.
With `Clc1ccccc1-c1nc(-c2ccncc2)no1`, the Potency result in the assay with PC26, with PC49, with SC27B and with TAB113 was “inactive” throughout. In addition, the max response with CRL-7250 is -4.27%. Also, the molecule was classed as inactive in the assay on HaCat.
Regarding `O=Cc1ccc(O)c(O)c1O`, the Potency with HEK293 was 26.6 µM (active). The result in the assay with HaCat was inactive.
On to `COc1cc(/C=C/C(=O)N2CCN(CC(=O)N3CCCC3)CC2)cc(OC)c1OC`, for which the Potency entry with PC49, in the assay with SC27B, in the assay on TAB109, in the assay with TAB113, in the assay with TAB165 and in the assay on W2 was “inactive” throughout. Moreover, the max response with CRL-7250 is -2.29%; with HEK293 it was 1.99%. Besides, the molecule was called inactive in the assay on HaCat.

These data come from PubChem BioAssay (NCATS).
